Inconclusive results are not listed. The source made the active and inactive calls. Unless noted, calls come from the whole dose curve; as a rule, active = well fitted inhibition curve with a large enough effect; inconclusive = small, poorly fitted or top-dose-only effect; inactive = flat fitted curve, though single readings scatter.
Assays:
[1] = qHTS for identification of novel therapeutic agents for treatment of microphthalmiaassociated transcription factor (MiT) renal cell carcinoma (RCC) (AID 1963991; calls by dose curve); details: CellTiter-Glo, 48 h; for z-score: stronger effect = lower value; for Potency: active = Z-AUC below -0.8 in all three lines
Method in brief: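 Three TFE3-fusion RCC cell lines (UOK109, UOK124, UOK145), 500 cells/well, were exposed to the 1912-compound MIPE 4.0 library for 48 hours at 37 C. Viability was read by CellTiter-Glo luminescence, normalised to DMSO (100%) and empty wells (0%), with 11-concentration curve fits.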

[2] = qHTS drug screen for cell cycle checkpoint inhibitors in PARPi-resistant BRCA-mutant ovarian cancer cell lines. (AID 1963452; calls by dose curve); details: PEO1/OlaR viability, CellTiter-Glo luminescence, 96 h; for Z-AUC: stronger effect = lower value
Method in brief: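 PEO1, PEO4 and PEO1/OlaR ovarian cancer cells, 600 per well, exposed 96 h at 37C to a dilution series. Viability read by CellTiter-Glo luminescence, normalized to DMSO and empty wells; activity summarized as Z-AUC.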

[3] = qHTS profiling for inhibitors of Plasmodium falciparum proliferation (AID 504749); note: nearly all actives have a fitted effect of over 60% in size;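 for activity, negative = inhibition: 0% = DMSO vehicle and full inhibition = artemisinin control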; details: P. falciparum in erythrocytes, SYBR Green DNA, 72 h
Method in brief: (§1)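 In a 72 h erythrocytic culture (37 C, humidified, 5% CO2) at 2.5% hematocrit and 0.3% starting parasitemia, compounds were tested; SYBR Green I in detergent lysis buffer stained parasite DNA overnight.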

3D7 = assay: as above; details: P. falciparum in erythrocytes, SYBR Green DNA, 72 h; series mostly up to 28.7 µM
Method in brief: as §1

7G8 = assay: as above; details: P. falciparum in erythrocytes, SYBR Green DNA, 72 h; series mostly up to 28.7 µM
Method in brief: as §1

AA1029 = assay: as above; details: P. falciparum in erythrocytes, SYBR Green DNA, 72 h; series mostly up to 28.7 µM
Method in brief: as §1

AS120 = assay: as above; details: P. falciparum in erythrocytes, SYBR Green DNA, 72 h; series mostly up to 28.7 µM
Method in brief: as §1

ATS189 = assay: as above; details: P. falciparum in erythrocytes, SYBR Green DNA, 72 h; series mostly up to 28.7 µM
Method in brief: as §1

ATS95 = assay: as above; details: P. falciparum in erythrocytes, SYBR Green DNA, 72 h; series mostly up to 28.7 µM
Method in brief: as §1

C2A = assay: as above; details: P. falciparum in erythrocytes, SYBR Green DNA, 72 h; series mostly up to 28.7 µM
Method in brief: as §1

[4] = TFE3-RCC UOK109 viability, measured here: UOK109 Z-AUC
[5] = TFE3-RCC viability, measured here: UOK124 Z-AUC
[6] = TFE3-RCC viability, measured here: UOK145 Z-AUC
[7] = measured here: PEO1 parental Z-AUC
[8] = at 28.7 µM (top of the series), parasite line A
[9] = at 28.7 µM (top of the series), parasite line B
Potency is the fitted concentration of half-maximal effect.

`CO[C@H]1C=CO[C@@]2(C)Oc3c(C)c(O)c4c(O)c(c5c(c4c3C2=O)NC2(CCN(CC(C)C)CC2)N=5)=NC(=O)C(C)=CC=C[C@H](C)[C@H](O)[C@@H](C)[C@@H](O)[C@@H](C)[C@H](OC(C)=O)[C@H]1C` showed a z-score [1, 4] of 0.267, a z-score [1, 5] of 0.0618 and a z-score [1, 6] of 0.486.
Compound `CCc1ccc(C=C2SC(=S)NC2=O)cc1` has a z-score [1, 4] of -0.104, a z-score [1, 5] of 0.457 and a z-score [1, 6] of -0.976.
For `COc1cc(N2CCC(N3CCN(C)CC3)CC2)ccc1Nc1ncc(Cl)c(Nc2ccccc2S(=O)(=O)C(C)C)n1`, the Z-AUC [2] was -0.172 (inactive), the Z-AUC [2, 7] was -0.594 and the Z-AUC ([2]; measured here: PEO4 Z-AUC) was -0.618. For the same compound, the Potency ([1]; TFE3-RCC UOK109 viability) was 14.8 µM (active), the z-score [1, 4] was -1.55 and the z-score [1, 5] was -1.62. For the same compound, the z-score [1, 6] was -1.41.
For `CCCCCN(C)CCC(O)(P(=O)(O)O)P(=O)(O)O`, the Z-AUC [2] was 0.387 (inactive), the Z-AUC [2, 7] was 1.32 and the Z-AUC ([2]; measured here: PEO4 Z-AUC) was 1.05. It also gave a z-score [1, 4] of 0.34, a z-score [1, 5] of 0.128 and a z-score [1, 6] of 0.245. For the same compound, the activity, negative = inhibition [3, 8] was 13.8% (inactive), the activity, negative = inhibition [3, 9] was 15.2% (inactive) and the outcome (3D7) was “inactive”. For the same compound, the Potency (7G8) was “inactive”, the outcome (AA1029) was “inactive” and the Potency (AS120) was “inactive”. For the same compound, the Potency (ATS189) was “inactive”, the outcome (ATS95) was “inactive” and the outcome (C2A) was “inactive”.
Compound `O=C(OCC#CCSc1nnc(-c2cccc3ccccc23)o1)c1cc2ccccc2s1` has a z-score [1, 4] of 0.144, a z-score [1, 5] of 0.66 and a z-score [1, 6] of 0.162.
In the case of `COc1ccc(Cc2nccc3cc(OC)c(OC)cc23)cc1OC`, the Z-AUC [2] is reported as -1.7 (inactive), the Z-AUC [2, 7] is reported as -1.2 and the Z-AUC ([2]; measured here: PEO4 Z-AUC) is reported as 0.243. For the same compound, the activity, negative = inhibition ([3]; at 12.8 µM (top of the series), parasite line A) was 0.631% (inactive), the activity, negative = inhibition ([3]; at 12.8 µM (top of the series), parasite line B) was 6.88% (inactive) and the Potency (7G8) was “inactive”. The outcome (AA1029) was “inactive”, the Potency (AS120) was “inactive” and the Potency (ATS189) was “inactive”. For the same compound, the outcome (ATS95) was “inactive” and the outcome (C2A) was “inactive”.
With `COc1ncc(-c2ccc3nccc(-c4ccnnc4)c3c2)cc1NS(=O)(=O)c1ccc(F)cc1F` the Potency [2] was 174 nM (active), the Z-AUC [2, 7] was -2.06 and the Z-AUC ([2]; measured here: PEO4 Z-AUC) was -1.99. The Potency ([1]; TFE3-RCC UOK109 viability) was 33.2 µM (active), the z-score [1, 4] was -3.1 and the z-score [1, 5] was -1.24. For the same compound, the z-score [1, 6] was -3.12.
With `CC/C(=C(\c1ccccc1)c1ccc(OCCN(C)C)cc1)c1ccccc1` the Z-AUC [2] was -0.344 (inactive), the Z-AUC [2, 7] was -0.716 and the Z-AUC ([2]; measured here: PEO4 Z-AUC) was -0.672. The Potency (7G8) was 12.6 µM (active).
With `O=c1ccn([C@@H]2O[C@H](CO)[C@H](O)[C@H]2O)c(=O)[nH]1` the z-score [1, 4] was 0.533, the z-score [1, 5] was 0.584 and the z-score [1, 6] was 0.624.
In the case of `COc1ccc(-c2nc(N3CCOCC3)c3sc(CN(C)c4ncc(C(=O)NO)cn4)cc3n2)cn1`, the Potency [2] is reported as 61.6 nM (active), the Z-AUC [2, 7] is reported as -1.63 and the Z-AUC ([2]; measured here: PEO4 Z-AUC) is reported as -1.69. For the same compound, the Potency ([1]; TFE3-RCC UOK109 viability) was 0.0264 µM (active), the z-score [1, 4] was -3.18 and the z-score [1, 5] was -4.67. It also gave a z-score [1, 6] of -3.65.
In the case of `CC1=C(/C=C/C(C)=C/C=C/C(C)=C/C(=O)Nc2ccc(O)cc2)C(C)(C)CCC1`, the Z-AUC [2] is reported as 0.685 (inactive), the Z-AUC [2, 7] is reported as 0.437 and the Z-AUC ([2]; measured here: PEO4 Z-AUC) is reported as 0.121. For the same compound, the Potency ([3]; parasite line A) was 11.2 µM (active), the Potency ([3]; parasite line B) was 10 µM (active) and the Potency (7G8) was 8.91 µM (active). The Potency (AS120) was 10 µM (active) and the Potency (ATS189) was 7.94 µM (active).
For `O=C(O)C(O)Cc1ccc(O)c(O)c1` (stereo unspecified), the Z-AUC [2] was 0.82 (inactive), the Z-AUC [2, 7] was 1.05 and the Z-AUC ([2]; measured here: PEO4 Z-AUC) was 0.735. The z-score [1, 4] was 0.888, the z-score [1, 5] was 1.07 and the z-score [1, 6] was 1.23.
For `O=C(O)c1cc(O)c2c(c1)C(=O)c1cccc(O)c1C2=O`, the Z-AUC [2] was -0.369 (inactive), the Z-AUC [2, 7] was -0.852 and the Z-AUC ([2]; measured here: PEO4 Z-AUC) was -0.959. It also gave a z-score [1, 4] of 1.17, a z-score [1, 5] of -0.187 and a z-score [1, 6] of 1.5.
Compound `CCC(=O)O[C@]1(C(=O)CO)CC[C@H]2[C@@H]3CCC4=CC(=O)CC[C@]4(C)[C@@H]3CC[C@@]21C` has a z-score [1, 4] of 1.05, a z-score [1, 5] of 0.404 and a z-score [1, 6] of 0.464.
In the case of `O=C(Nc1c(Cl)cncc1Cl)c1ccc(OC(F)F)c(OCC2CC2)c1`, the Z-AUC [2] is reported as 0.0747 (inactive), the Z-AUC [2, 7] is reported as 0.551 and the Z-AUC ([2]; measured here: PEO4 Z-AUC) is reported as 0.508. For the same compound, the z-score [1, 4] was -0.715, the z-score [1, 5] was 0.259 and the z-score [1, 6] was 0.585.
With `CC(C)n1nc(-c2ccc3oc(N)nc3c2)c2c(N)ncnc21` the Potency [2] was 871 nM (active), the Z-AUC [2, 7] was -1.21 and the Z-AUC ([2]; measured here: PEO4 Z-AUC) was -1.54. The Potency ([1]; TFE3-RCC UOK109 viability) was 0.0372 µM (active), the z-score [1, 4] was -2.39 and the z-score [1, 5] was -2.58. It also gave a z-score [1, 6] of -3.7.
Work on `CO[C@H]1C[C@@H]2CC[C@@H](C)[C@@](O)(O2)C(=O)C(=O)N2CCCC[C@@H]2C(=O)O[C@H]([C@H](C)C[C@@H]2CC[C@H](OP(C)(C)=O)[C@H](OC)C2)CC(=O)[C@H](C)C=C(C)[C@@H](O)[C@@H](OC)C(=O)[C@H](C)C[C@H](C)C=CC=CC=C1C` yielded a z-score [1, 4] of 0.0461, a z-score [1, 5] of 0.621 and a z-score [1, 6] of -0.765.
For `COc1cc2nc(-c3ccc(N4CCN(C)CC4)cc3)nc(NCCN3CCOCC3)c2cc1OC`, the Z-AUC [2] was -0.0476 (inactive), the Z-AUC [2, 7] was -0.00961 and the Z-AUC ([2]; measured here: PEO4 Z-AUC) was -0.573. The Potency ([1]; TFE3-RCC UOK109 viability) was 1.18 µM (active), the z-score [1, 4] was -1.15 and the z-score [1, 5] was -1.85. The z-score [1, 6] was -1.4.
Work on `C[N+]1(C)[C@@H]2CC(OC(=O)[C@H](CO)c3ccccc3)C[C@H]1[C@H]1O[C@@H]12` (stereo partly specified) yielded a z-score [1, 4] of 0.318, a z-score [1, 5] of 0.652 and a z-score [1, 6] of 0.553.
With `Clc1ccc(-c2nc3sccn3c2C=NOCc2ccc(Cl)c(Cl)c2)cc1` the z-score [1, 4] was 0.77, the z-score [1, 5] was 0.598 and the z-score [1, 6] was 0.227.
`CC(=Cc1ccccc1)C=C1SC(=S)N(CC(=O)O)C1=O` showed a z-score [1, 4] of 1.2, a z-score [1, 5] of 1.04 and a z-score [1, 6] of 0.683.
Compound `CC(C)(C)COc1ccc(-n2cc(C(=O)O)cn2)cc1C#N` has a z-score [1, 4] of 1.01, a z-score [1, 5] of 0.953 and a z-score [1, 6] of 0.498.
Compound `OC[C@H]1O[C@@H](Oc2cc(O)cc(C=Cc3ccc(O)cc3)c2)[C@H](O)[C@@H](O)[C@H]1O` has a z-score [1, 4] of 0.664, a z-score [1, 5] of 0.547 and a z-score [1, 6] of 1.48.
For `Cc1cnc(C(=O)O)c[n+]1[O-]`, the Z-AUC [2] was -0.768 (inactive), the Z-AUC [2, 7] was -0.301 and the Z-AUC ([2]; measured here: PEO4 Z-AUC) was -0.6. The z-score [1, 4] was 1.58, the z-score [1, 5] was 0.716 and the z-score [1, 6] was 0.578. The activity, negative = inhibition [3, 8] was -1.49% (inactive), the activity, negative = inhibition [3, 9] was -8.14% (inactive) and the outcome (3D7) was “inactive”. The Potency (7G8) was “inactive”, the outcome (AA1029) was “inactive” and the Potency (AS120) was “inactive”. The Potency (ATS189) was “inactive”, the outcome (ATS95) was “inactive” and the outcome (C2A) was “inactive”.
In the case of `O=C(O)c1ccc(-c2c[nH]c3ncc(-c4ccccc4)cc23)cc1C1CCCC1`, the Z-AUC [2] is reported as 0.296 (inactive), the Z-AUC [2, 7] is reported as -0.104 and the Z-AUC ([2]; measured here: PEO4 Z-AUC) is reported as 0.0769. For the same compound, the z-score [1, 4] was 1.28, the z-score [1, 5] was 0.56 and the z-score [1, 6] was 0.0409.
For `COc1ccc(Cc2ccc(NC(N)=O)cc2)cc1-c1cccc(Cl)c1`, the Z-AUC [2] was 0.65 (inactive), the Z-AUC [2, 7] was -0.098 and the Z-AUC ([2]; measured here: PEO4 Z-AUC) was 0.315. It also gave a z-score [1, 4] of 0.762, a z-score [1, 5] of 0.853 and a z-score [1, 6] of 0.582.
